The text below walks through data of PubChem BioAssay (NCATS).

Structures are written as SMILES. Results filed as inconclusive are left out. Values without a mark were called inactive. Calls of active or inactive are those of the source. Calls come from the whole dose curve.

The target of this assay is Peroxisome proliferator-activated receptor delta (Homo sapiens) (UniProt Q03181). The assay is described as follows: qHTS assay for small molecule agonists of peroxisome proliferator-activated receptor delta signaling (AID 588534).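 Note: 0% = DMSO basal wells and 100% = positive control agonist at 10 µM.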 Particulars: HEK293T PPARdelta-UAS-bla, beta-lactamase ratio, 18 h; series mostly up to 76.7 µM; activation: at the top concentration. From the text: NIH Chemical Genomics Center [NCGC] U.S. Environmental Protection Agency [EPA] National Institutes of Environmental Health Sciences [NIEHS] National Toxicology Program [NTP] NCGC Assay Overview The Peroxisome proliferator-activated receptors (PPARs) are lipid-activated transcription factors of the nuclear receptor superfamily with three distinct subtypes namely PPAR alpha, PPAR delta (also called PPAR beta) and PPAR gamma. All these subtypes heterodimerizes with Retinoid X receptor (RXR) and have different physiological functions. […] This role of PPAR delta implicates the potential use of its ligands in the treatment of metabolic disorders.
Sequence of Peroxisome proliferator-activated receptor delta (Homo sapiens) (Q03181 whole entry, looked up): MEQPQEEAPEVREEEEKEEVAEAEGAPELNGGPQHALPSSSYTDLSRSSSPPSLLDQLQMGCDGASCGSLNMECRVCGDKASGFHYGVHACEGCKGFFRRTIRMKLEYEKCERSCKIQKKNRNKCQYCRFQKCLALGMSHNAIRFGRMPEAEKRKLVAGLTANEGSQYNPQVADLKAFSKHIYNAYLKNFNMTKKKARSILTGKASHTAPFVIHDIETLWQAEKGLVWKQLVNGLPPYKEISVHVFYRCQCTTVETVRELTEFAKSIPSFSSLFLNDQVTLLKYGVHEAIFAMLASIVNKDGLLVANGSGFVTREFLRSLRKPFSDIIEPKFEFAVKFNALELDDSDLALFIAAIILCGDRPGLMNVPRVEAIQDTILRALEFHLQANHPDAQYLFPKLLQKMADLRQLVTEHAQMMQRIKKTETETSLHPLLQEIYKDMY
Compounds were screened in a titration series in 1536-well format. […] Concentration-response titration points for each compound were fitted to the Hill equation yielding concentrations of half-maximal stimulation (EC50) and maximal response (efficacy) values. qHTS protocol for PPAR-delta beta-lactamase assay in agonist mode [Step] [Parameter] [Value] [Description] 1. Reagent; 6 uL; 4000 cells/well 2. Incubation; 37 C for 5 hrs 3. Compounds; 23 nL; 0.59 nM to 92 uM 4. […] Incubation; 37 C for 18 hrs 6. Detection reagent; 1 uL of CCF4-dye 7. Incubation; RT for 2 hrs 8. Detection; Fluorescence; Envision plate reader
A general note: qHTS replaces the single test concentration by a dilution series.
In the case of `CC(C)(c1ccc(O)cc1)c1ccc(O)cc1`, the result was inactive.
Same read-out and setting: the value for `Nc1ccc(O)c([N+](=O)[O-])c1` was “inactive”.
Still for that read-out and setting: the value for `COc1ccc(C(c2ccc(OC)cc2)C(Cl)(Cl)Cl)cc1` was “inactive”; that for `Nc1ccc([N+](=O)[O-])cc1O` was “inactive”.
Consider `Nc1ccc(Sc2ccc(N)cc2)cc1`, for which the “activation” value was -7.59%.
As for `Nc1cccc2c(N)cccc12`, the outcome was inactive.
The same measure, in the same setting: the value for `CCCCOC(=O)c1ccccc1C(=O)OCc1ccccc1` was “inactive”.
Take `O=[N+]([O-])c1cc([N+](=O)[O-])c2ccccc2c1`: the “activation” value was -4.58%.
Still for that read-out and setting: under `CCCN(CCC)c1c([N+](=O)[O-])cc(S(N)(=O)=O)cc1[N+](=O)[O-]` stands -3.72%; under `C=CCNC(N)=S`, -6.61%.
In the case of `CC(C)Oc1cccc(NC(=O)c2ccccc2C(F)(F)F)c1`, the “activation” value was -11.1%.
The same measure, in the same setting: under `O=[N+]([O-])c1c(Cl)c(Cl)cc(Cl)c1Cl` stands 6.27%; under `OCc1c[nH]c2ccccc12`, 4.43%.
Regarding `C=CC(=O)NCNC(=O)C=C`, the outcome was inactive.
Consider `CCO/N=C(\CC)C1=C(O)CC(c2c(C)cc(C)cc2C)CC1=O` (stereo not given), for which the “activation” value is -4.59%.
In the case of `O=S(=O)(c1ccc(Cl)cc1)c1ccc(Cl)cc1`, the outcome was inactive.
As to `CCCCCCCCc1ccc(O)cc1`, the outcome was inactive.
On to `Clc1cnc(Oc2ccc(Oc3ncc(Cl)cc3Cl)cc2)c(Cl)c1`, for which the “activation” value was 7.23%.
On the same count and under the same terms, under `[Cl][In]([Cl])[Cl]` stands 10.4%.
Take `CCCCC(CC)COC(=O)c1ccc(N(C)C)cc1` (stereo not given): the result was inactive.
Consider `CN(C)c1ccc(N=NS(=O)(=O)O)cc1`, for which the outcome was inactive.
Regarding `CO/C=C(/C(=O)OC)c1ccccc1Oc1cc(Oc2ccccc2C#N)ncn1`, the “activation” value is -10%.
As to `CCCCCCCCCC(CC)c1ccc(S(=O)(=O)O)cc1` (stereo not given), the outcome was inactive.
As to `COCCOCCO`, the outcome was inactive.
Same read-out and setting: the value for `CCCCC(CC)COC(=O)c1ccccc1C(=O)OCC(CC)CCCC` (stereo not given) was “inactive”.
In the case of `Cc1ccc(N)cc1O`, the “activation” value was 9.48%.
On the same count and under the same terms, the value for `Cc1cc(O)ccc1Cl` was -0.903%.
As for `CC1=NN(c2ccccc2)C(=O)C1`, the outcome was inactive.
For `Nc1ccccc1N`, the “activation” value is 0.613%.
On the same count and under the same terms, under `CCCCCCCCCCCCCCCC[N+](C)(C)C` stands -4.38%.
As to `CCCOC(=O)c1ccc(O)cc1`, the outcome was inactive.
As for `CCOCCOC(C)=O`, the “activation” value was -2.07%.
For `COc1ccccc1O`, the result was inactive.
Still for that read-out and setting: the value for `O=S(=O)(O)C(F)(F)C(F)(F)C(F)(F)C(F)(F)F` was “inactive”.
On to `CCCCCCCCOc1ccc(C(=O)c2ccccc2)c(O)c1`, for which the “activation” value is 1.08%.
Take `C[C@]12C[C@H](O)[C@H]3[C@@H](CCC4=CC(=O)CC[C@@]43C)[C@@H]1CC[C@@H]2C(=O)CO`: the outcome was inactive.
Same read-out and setting: the value for `CC(C)C(C)(C)C(C)(C)C(C)(C)S` was “inactive”.
In the case of `CCCCCCCCCCCCCC(=O)OC(C)C`, the “activation” value is -0.131%.
Same read-out and setting: under `O=C1NS(=O)(=O)c2ccccc21` stands 4.22%; under `COC(=O)c1c(Cl)c(Cl)c(C(=O)OC)c(Cl)c1Cl`, 6.79%.
